High-throughput results (PubChem)
The list is not random: actives were taken first. Their share in the collection is about 2.9%.
Mtb hypoxia rep – PubChem AID 1159583; actives 0.1% (n = 300,000); M. tuberculosis hypoxia-regulated fluorescent reporter, fluorescence; fluorescence inhibition, % (no concentration beside the values); in the data active means fluorescence inhibition mostly above about 23%, no sharp cut-off; inactive means mostly below about 17%
GDH-TPI inh – GDH-TPI coupling enzyme inhibitors, primary screen, artefact control for M. tuberculosis FBA inhibitor project, biochemical, absorbance, full deck | GDH-TPI coupled enzyme counterscreen, NADH absorbance | inhibition, % at 4.8 µM | actives 1.2% (n = 360,000); in the data active means inhibition above about 30%;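 further: 0% = DMSO wells and 100% = wells lacking the enzyme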
BioA inh – M. tuberculosis BioA enzyme inhibitors, primary screen, biochemical, plate reader, single point, HTS. inhibition, % at 9.99 µM. actives 0.096% (n = 360,000). purified M. tuberculosis BioA enzyme. 7,8-diaminopelargonic acid synthase BioA (Mycobacterium tuberculosis); in the data active means inhibition above about 40%
Mtb FBA inh – Mtb FBA enzyme inhibitors, primary screen, biochemical, fluorescence, strain H37Rv | purified M. tuberculosis FBA, fluorescence read-out | inhibition, % at 1 µM | Fructose-bisphosphate aldolase (Mycobacterium tuberculosis (strain ATCC 25618 / H37Rv)), … | actives 2.3% (n = 360,000); in the data active means inhibition above about 27%;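 further: 0% = vehicle and 100% = reference inhibitor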
Target sequence (P9WQA3 whole entry, looked up): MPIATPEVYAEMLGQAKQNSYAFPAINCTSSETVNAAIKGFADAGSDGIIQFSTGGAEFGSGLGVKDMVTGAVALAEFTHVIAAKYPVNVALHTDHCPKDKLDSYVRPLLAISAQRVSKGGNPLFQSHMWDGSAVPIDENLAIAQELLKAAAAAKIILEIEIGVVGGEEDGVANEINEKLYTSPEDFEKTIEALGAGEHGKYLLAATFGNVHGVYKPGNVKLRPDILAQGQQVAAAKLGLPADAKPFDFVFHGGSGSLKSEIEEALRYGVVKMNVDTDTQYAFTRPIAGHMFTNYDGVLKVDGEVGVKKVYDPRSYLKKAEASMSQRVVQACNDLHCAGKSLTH
FadD28 binding – inhibitors of FadD28 bisubstrate probe binding, primary screen, biochemical, fluorescence polarization, single point | Mycobacterium tuberculosis FadD28 fatty-acid-AMP ligase | inhibition, % at 12.5 µM | actives 0.22% (n = 360,000) | AID 588549, 2011; in the data active means inhibition above about 8.5%, passing the limit was not always enough
Numbers without * were called inactive; . = no result given; + = active, no number.

SMILES	Mtb hypoxia rep	GDH-TPI inh	BioA inh	Mtb FBA inh	FadD28 binding
N#Cc1ccc(/C=C/C(=O)c2ccccc2)cc1	36*	9	.	-2	-1
CCN(CC)c1ccc(O)c(C=Nc2ccc(C)c(C)c2)c1	7	26	0	-3	-3
COc1ccc(C=NNC(=O)c2cccc(Br)c2)c(OC)c1	3	.	.	.	.
C[C@@H]1CN([C@@H](C)CO)C(=O)c2cc(NC(=O)C3CCCCC3)ccc2O[C@@H](C)CCCCO[C@@H]1CN(C)S(=O)(=O)c1cccs1	.	.	-2	.	.
CO[C@H]1CN(C)C(=O)c2cc(C#N)ccc2OC[C@H]2O[C@@H](CC[C@@H]2OC)CCN(C)C(=O)[C@H]1C	.	.	1	.	.
Cc1ccc(NC(=O)C(=O)NCc2ccc(/C=C(/C#N)C(=O)NCc3cccnc3)o2)cc1C	13	34*	-2	0	-1
CCN(CC)C(=O)CSc1nc2cc(OC)c(OC)cc2c(=O)n1Cc1ccc(Cl)cc1	11	-5	0	27*	-5
O=C(Nc1cccc(Cl)c1)N[C@H]1CC[C@@H](CCNC(=O)C2CCCC2)O[C@H]1CO	.	.	-2	.	.
Cc1cc(OC(C)C(=O)NCc2ccccn2)c2c(C)c(Cc3ccccc3)c(=O)oc2c1 (stereo not given)	8	9	0	4	-2
C=CC(C)(C)c1c2occc2c(O)c2ccc(=O)oc12	.	10	0	0	14*
CC(C)CC(NC(=O)COc1ccccc1)C(=O)O (stereo not given)	3	0	.	1	-1
CC(/C=C/c1ccc2c(c1)OCO2)=NNC(=O)COc1ccc(C)cc1	9	.	.	.	.
COCCNC(=O)/C(C#N)=C/c1cc(C)n(-c2ccc(C)cc2)c1C	13	31*	.	6	1
CCOC(=O)N1CCN(c2cc(NCCC(=O)O)c3c4c(onc24)-c2ccccc2C3=O)CC1	4	7	-76	-2	15*
O=C(c1ccc2ccccc2c1)C1CCCN(C(=O)c2cnccn2)C1 (stereo not given)	15	-2	0	9	-4
CCOc1ccc2cc(C(=O)c3ccccc3)c(=O)oc2c1	16	41*	0	2	0
O=C1NC(=S)S/C1=C\c1ccc(SCc2ccco2)o1	.	15	4	-5	45*
O=C(C[C@@H]1CC[C@@H]2[C@H](COC[C@@H](O)CN2Cc2cccc(Cl)c2)O1)NCC1CCCCC1	.	.	1	.	.
CCCn1c2ccccc2c2nnc(SCC(=O)OC)nc21	-1	12	1	1	0
CCOc1ccc2nc(SCC3CC3(Cl)Cl)[nH]c2c1 (stereo not given)	5	5	.	-2	-3
CC1CN(C(C)CO)C(=O)Cc2cc(NC(=O)CCC(F)(F)F)ccc2OC1CN(C)C(=O)NC1CCCCC1 (stereo not given)	7	.	.	.	.
CCOC(=O)CC(C)=NNC(=O)Nc1ccccc1	12	.	.	.	.
Cn1c(=O)c2c(ncn2CC(=O)N/N=C/C=C/c2ccco2)n(C)c1=O	.	32*	.	-2	0
COc1ccc(/C(C)=N/Nc2ccc(C(=O)O)cc2)cc1OC	.	56*	-1	4	2
COc1ccc(-c2cnc3c(c2)C(=O)N([C@H](C)CO)C[C@@H](C)[C@H](CN(C)Cc2ccc(C(=O)O)cc2)O3)cc1	.	.	3	.	.
SMILES	Mtb hypoxia rep	GDH-TPI inh	BioA inh	Mtb FBA inh	FadD28 binding
COc1ccc2c(-c3ccc(S(N)(=O)=O)cc3)c(-c3ccc(S(C)(=O)=O)cc3)sc2c1	-2	12	0	+	0
O=C(Nc1ccc(C(=O)O)cc1)Nc1ccc([N+](=O)[O-])cc1	7	22	1	1	0
CC[n+]1c(/C=C/N(C)c2ccccc2)oc2ccc(Cl)cc21	.	46*	11	-5	2
S=C(NCCN1CCOCC1)N/N=C/c1cccs1	.	35*	.	3	-3
CCOC(=O)c1c(NC(=O)c2c(N)n(CCCOC)c3nc4ccccc4nc23)sc2c1CCCC2	-5	1	0	-3	-3
CC(C)NC(=O)Nc1cccc2c1O[C@H](CN(C)C(=O)Nc1ccc(F)cc1)[C@H](C)CN([C@H](C)CO)C2=O	.	.	0	.	.
Cc1ccc(C)c(N)c1	13	2	0	-1	-4
CCOc1cc(/C=C2\NC(=O)NC2=O)ccc1OC(C)C(=O)O (stereo not given)	-2	47*	-1	-1	0
C(/C=C/c1ccccc1)=NN1CCN(Cc2ccccc2)CC1	8	.	.	.	.
Oc1ccc(C=NNc2nc3ccccc3s2)c(O)c1	18	32*	-1	-1	6
COC(=O)c1ccc(C(=O)OC)c(NC(=S)N2CCCC2)c1	1	2	0	3	0
COC(CNC(=O)c1ccc(-n2c(=S)[nH]c3ccccc3c2=O)cc1)OC	18	1	-1	7	-1
CC(C)Oc1ccc(C=NNC(=O)C(CSCc2ccccc2)NC(=O)c2ccc([N+](=O)[O-])cc2)cc1 (stereo not given)	11	.	.	.	.
Cc1ccc(S(=O)(=O)Nc2cccc3c2O[C@@H](CN(C)C)[C@@H](C)CN([C@@H](C)CO)C3=O)cc1	.	.	-1	.	.
COc1cccc2sc(N(CCN(C)C)C(=O)/C=C/c3cccs3)nc12	16	32*	.	1	-3
CCCCCn1c(=NC(=O)c2ccco2)c(C(=O)OCC)cc2c(=O)n3ccccc3nc21	-3	10	10	144*	-5
CCC(=O)N1C[C@@H](C)[C@@H](OC)CN(C)C(=O)c2cc(NC(=O)NC(C)C)ccc2OC[C@H]1C	.	.	0	.	.
CN(C)C(=O)C[C@@H]1CC[C@@H]2[C@@H](COc3ccc(NC(=O)NCc4ccccc4)cc3C(=O)N2C)O1	.	.	0	.	.
O=C(COc1ccccc1/C=C\c1nc(O)c([N+](=O)[O-])c(=O)[nH]1)Nc1ccccc1	12	21	.	0	-1
O=C(N/N=C/c1c[nH]c2ccccc12)c1cc(-c2ccccc2)n[nH]1	.	37*	2	-6	6
COc1ccc(C(=O)Nc2ccc3c(c2)C(=O)N(C)C[C@H](OC)[C@H](C)CN(C)[C@@H](C)CO3)cc1	.	.	-2	.	.
COc1cc(/C=C/C(=O)N2CCC=CC2=O)cc(OC)c1OC	.	35*	2	3	-1
O=C(c1ccncc1)c1ccc(N2CCN(C3CC(=O)N(Cc4cccs4)C3=O)CC2)cc1 (stereo not given)	5	38*	0	-4	0
O=S(=O)(Nc1nc2ccccc2nc1N1CCc2ccccc2C1)c1ccc(Br)cc1	-7	18	.	126*	1
O=C(/C=C/c1ccco1)NC(=S)NNC(=O)c1ccco1	3	43*	1	1	1
O=C(O)c1ccccc1NS(=O)(=O)c1ccc(NN=Cc2ccccc2F)c([N+](=O)[O-])c1	6	32*	4	-1	5
N/C(=N\N=C\c1ccc(O)cc1O)N[N+](=O)[O-]	.	36*	0	1	-2
